Inconclusive results are not listed. The source made the active and inactive calls. The call rests on the fitted dose curve; in most records, active means well fitted cell-killing curve with a large enough effect; inconclusive means small, poorly fitted or top-dose-only effect, or effect the other way; inactive means no such curve, though single readings can be large or run the other way.
How the values were obtained:
[1] = Quantitative High-Throughput drug screen in 47 multiple myeloma cell lines against the NCATS MIPE library collection: KMS28PE_JCRB cell viability assay (AID 1918983); further: nearly all actives have a fitted effect of over 35% in size
Method in brief: (§1)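 500 cells/well per myeloma line exposed to pinned MIPE 4.0 compounds for 48 h at 37 °C, 5% CO2. Viability read as ATP by CellTiter-Glo luminescence, normalised to DMSO-only (100%) and media-only (0%) wells.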

[2] = Quantitative High-Throughput drug screen in 47 multiple myeloma cell lines against the NCATS MIPE library collection: SKMM1_PLB cell viability assay (AID 1919863); settings: SKMM1 myeloma viability, CellTiter-Glo ATP, 48 h; viability: active compounds read low; further: nearly all actives have a fitted effect of over 35% in size; on viability: series mostly up to about 46 µM
Method in brief: as §1

[3] = Quantitative High-Throughput drug screen in 47 multiple myeloma cell lines against the NCATS MIPE library collection: U266_ATCC cell viability assay (AID 1919864); further: nearly all actives have a fitted effect of over 35% in size
Method in brief: as §1

[4] = Quantitative High-Throughput drug screen in 47 multiple myeloma cell lines against the NCATS MIPE library collection: XG6_PLB cell viability assay (AID 1919865); further: nearly all actives have a fitted effect of over 40% in size
Method in brief: as §1

[5] = Quantitative High-Throughput drug screen in 47 multiple myeloma cell lines against the NCATS MIPE library collection: UTMC2_PLB cell viability assay (AID 1919868); further: nearly all actives have a fitted effect of over 55% in size
Method in brief: as §1

[6] = Quantitative High-Throughput drug screen in 47 multiple myeloma cell lines against the NCATS MIPE library collection: PE2_PLB cell viability assay (AID 1919869); further: nearly all actives have a fitted effect of over 35% in size
Method in brief: as §1

[7] = Quantitative High-Throughput drug screen in 47 multiple myeloma cell lines against the NCATS MIPE library collection: RPMI8226_ATCC cell viability assay (AID 1919871); further: nearly all actives have a fitted effect of over 30% in size
Method in brief: as §1

[8] = Quantitative High-Throughput drug screen in 47 multiple myeloma cell lines against the NCATS MIPE library collection: OPM2_DSMZ cell viability assay (AID 1919872); further: nearly all actives have a fitted effect of over 30% in size
Method in brief: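 Primary qHTS used for cherry-picking: cells at 500/well, library compounds for 48 h (37C, 5% CO2), luminescent ATP assay.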

[9] = Quantitative High-Throughput drug screen in 47 multiple myeloma cell lines against the NCATS MIPE library collection: KMS11_JCRBsus cell viability assay (AID 1919873); further: nearly all actives have a fitted effect of over 50% in size
Method in brief: as §1

[10] = Quantitative High-Throughput drug screen in 47 multiple myeloma cell lines against the NCATS MIPE library collection: OCIMY7_PLB cell viability assay (AID 1918987); further: nearly all actives have a fitted effect of over 65% in size
Method in brief: as §1

[11] = Quantitative High-Throughput drug screen in 47 multiple myeloma cell lines against the NCATS MIPE library collection: OPM1_PLB cell viability assay (AID 1918989); further: nearly all actives have a fitted effect of over 40% in size
Method in brief: as §1

[12] = Quantitative High-Throughput drug screen in 47 multiple myeloma cell lines against the NCATS MIPE library collection: XG1_PLB cell viability assay (AID 1919866); further: nearly all actives have a fitted effect of over 35% in size
Method in brief: as §1

[13] = Quantitative High-Throughput drug screen in 47 multiple myeloma cell lines against the NCATS MIPE library collection: KMS28BM_JCRB cell viability assay (AID 1919874); further: nearly all actives have a fitted effect of over 35% in size
Method in brief: as §1

[14] = Quantitative High-Throughput drug screen in 47 multiple myeloma cell lines against the NCATS MIPE library collection: KMS34_JCRB cell viability assay (AID 1918985); further: nearly all actives have a fitted effect of over 40% in size
Method in brief: as §1

[15] = Quantitative High-Throughput drug screen in 47 multiple myeloma cell lines against the NCATS MIPE library collection: VP6_DJ cell viability assay (AID 1919867); further: nearly all actives have a fitted effect of over 40% in size
Method in brief: as §1

[16] = Quantitative High-Throughput drug screen in 47 multiple myeloma cell lines against the NCATS MIPE library collection: OCIMY5_PLB cell viability assay (AID 1918988); further: nearly all actives have a fitted effect of over 65% in size
Method in brief: as §1

[17] = Quantitative High-Throughput drug screen in 47 multiple myeloma cell lines against the NCATS MIPE library collection: PCM6_Riken cell viability assay (AID 1919870); further: nearly all actives have a fitted effect of over 30% in size
Method in brief: as §1
Potency means the concentration at half of the fitted maximal effect.

NC12CC3CC(CC(C3)C1)C2
inactive: Potency [1] | viability [2] 134% | Potency [6] | Potency [8]
active: Potency [3] 26.4 µM | Potency [4] 2.96 µM | Potency [5] 8.33 µM | Potency [7] 0.833 µM | Potency [9] 16.6 µM

O=c1c(O)c(-c2ccc(O)c(O)c2)oc2cc(O)cc(O)c12
inactive: Potency [1] | Potency [7] | Potency [13]
active: Potency [10] 11.8 µM | Potency [11] 20.9 µM | Potency [4] 16.6 µM | Potency [12] 18.7 µM | Potency [6] 18.7 µM

CN(C)c1nc(N(C)C)nc(N(C)C)n1
inactive: Potency [14] | Potency [11] | Potency [12] | Potency [5] | Potency [6] | Potency [8] | Potency [13]
active: Potency [1] 23.5 µM

CC(C(=O)O)c1cccc(C(=O)c2ccccc2)c1 (stereo not drawn)
active: Potency [4] 13.2 µM | Potency [12] 14.8 µM | Potency [6] 23.5 µM
inactive: Potency [1] | Potency [14] | viability [2] 106% | Potency [3] | Potency [7] | Potency [8] | Potency [9] | Potency [13]

CC(C)(Oc1ccc(C2CC2(Cl)Cl)cc1)C(=O)O (stereo not drawn)
inactive: Potency [1] | Potency [11] | viability [2] 131% | Potency [3] | Potency [12] | Potency [5] | Potency [7] | Potency [8] | Potency [9] | Potency [13]

CN(C)C(=N)N=C(N)N
inactive: Potency [11] | viability [2] 138% | Potency [3] | Potency [15] | Potency [7] | Potency [8] | Potency [9] | Potency [13]
active: Potency [1] 0.833 µM

CCCNCC(O)COc1ccccc1C(=O)CCc1ccccc1 (stereo not drawn)
inactive: Potency [1] | Potency [14] | Potency [3] | Potency [4] | Potency [6] | Potency [8]

NC(=O)NO
active: Potency [1] 2.35 µM | Potency [16] 0.235 µM | Potency [11] 0.833 µM | Potency [2] 10.5 µM | Potency [3] 2.64 µM | Potency [4] 2.35 µM | Potency [12] 9.35 µM | Potency [5] 1.66 µM | Potency [17] 2.35 µM | Potency [7] 3.72 µM | Potency [8] 6.62 µM | Potency [9] 0.526 µM | Potency [13] 0.935 µM

NS(=O)(=O)c1cc2c(cc1Cl)NCNS2(=O)=O
active: Potency [12] 7.43 µM
inactive: Potency [1] | Potency [14] | viability [2] 114% | Potency [7] | Potency [8] | Potency [9]

COc1cc2nc(N3CCN(C(=O)c4ccco4)CC3)nc(N)c2cc1OC
active: Potency [1] 26.4 µM | Potency [11] 8.33 µM | Potency [2] 23.5 µM | Potency [3] 18.7 µM | Potency [4] 7.43 µM | Potency [12] 8.33 µM | Potency [5] 11.8 µM | Potency [9] 13.2 µM | Potency [13] 10.5 µM

COc1ccc2[nH]cc(CCNC(C)=O)c2c1
inactive: Potency [1] | Potency [10] | viability [2] 123% | Potency [12] | Potency [15] | Potency [7] | Potency [9]
active: Potency [3] 8.33 µM

Clc1ccc2nsnc2c1NC1=NCCN1
inactive: Potency [1] | Potency [11] | Potency [4] | Potency [12] | Potency [15] | Potency [5] | Potency [8] | Potency [9] | Potency [13]

CCOC(=O)Nc1ccc(NCc2ccc(F)cc2)nc1N
active: Potency [4] 14.8 µM
inactive: Potency [1] | Potency [11] | viability [2] 134% | Potency [3] | Potency [12] | Potency [5] | Potency [7] | Potency [8]

NCCc1cnc[nH]1
inactive: Potency [1] | Potency [16] | Potency [11] | Potency [3] | Potency [12] | Potency [5] | Potency [17] | Potency [9] | Potency [13]

CC1(CN2CCC(n3c(=O)[nH]c4ccccc43)CC2)OCc2ccccc2-n2cccc21 (stereo not drawn)
active: Potency [1] 14.8 µM | Potency [11] 8.33 µM | Potency [3] 5.9 µM | Potency [4] 4.18 µM | Potency [12] 4.18 µM | Potency [6] 13.2 µM
inactive: Potency [8]

O=C1Cc2cc(CCN3CCN(c4nsc5ccccc45)CC3)c(Cl)cc2N1
active: Potency [14] 20.9 µM | Potency [4] 23.5 µM | Potency [12] 23.5 µM | Potency [5] 20.9 µM | Potency [7] 20.9 µM | Potency [13] 23.5 µM

CCCCc1oc2ccccc2c1C(=O)c1cc(I)c(OCCN(CC)CC)c(I)c1
active: Potency [14] 11.8 µM | Potency [11] 18.7 µM | Potency [2] 20.9 µM | Potency [3] 3.72 µM | Potency [4] 13.2 µM | Potency [12] 10.5 µM | Potency [15] 14.8 µM | Potency [7] 18.7 µM | Potency [13] 20.9 µM

Nc1nnc(-c2cccc(Cl)c2Cl)c(N)n1
inactive: Potency [5] | Potency [7] | Potency [8] | Potency [9] | Potency [13]
active: Potency [10] 33.2 µM | Potency [11] 23.5 µM | Potency [4] 9.35 µM | Potency [12] 16.6 µM

CN1CCC(=C2c3ccccc3C=Cc3ccccc32)CC1
active: Potency [11] 18.7 µM | Potency [3] 16.6 µM | Potency [4] 8.33 µM | Potency [12] 13.2 µM | Potency [5] 13.2 µM | Potency [6] 23.5 µM
inactive: Potency [8]

COc1cc2nc(N(C)CCCNC(=O)C3CCCO3)nc(N)c2cc1OC (stereo not drawn)
inactive: Potency [3] | Potency [4] | Potency [12] | Potency [15] | Potency [6]

O=c1c(-c2ccc(O)cc2)coc2cc(O)cc(O)c12
active: Potency [17] 7.43 µM | Potency [7] 20.9 µM
inactive: Potency [11] | Potency [8] | Potency [13]

— PubChem BioAssay (NCATS)
